16 compounds from PubChem BioAssay can be followed below.

Test [1] can be described thus: small molecules captured by biotinylated probe aFSTL3 – biochemical, small-molecule microarray, fluorescence 635/667, stem cell growth factor project, primary screen (AID 1064).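 Note: measures binding of the biotinylated anti-FSTL3 antibody to printed compounds.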 The conditions noted are these: higher = more signal.
The nature of test [2]: binders from COS7 lysate, DM2A8 probe, primary screen, torsin A project, cell lysate, small-molecule microarray, fluorescence 635/667 (AID 1065). The conditions noted are these: higher = more signal, COS7 lysate expressing mutant human TOR1A.
The nature of test [3]: small molecules captured by biotinylated probe aFGF2 – biochemical, small-molecule microarray, fluorescence 635/667, stem cell growth factor project, primary screen (AID 1067).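 Note: measures binding of biotinylated aFGF2 protein to printed compounds on slides; z-score merges feature fluorescence and signal-to-noise across triplicate slides.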 The conditions noted are these: higher = more signal.
Test [4] is described as follows: small molecules captured by biotinylated probe aFGF10 – biochemical, small-molecule microarray, fluorescence 635/667, stem cell growth factor project, primary screen (AID 1071).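 Note: score merges 667 nm spot intensity and signal to noise from triplicate slides.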 The conditions noted are these: higher = more signal.
For test [5], the target named is Neurogenic locus notch homolog protein 2 (Homo sapiens) (UniProt Q04721). Put plainly: small molecules binding Notch2 protein – biochemical, small-molecule microarray, 635 nm fluorescence, stem cell growth factors, primary screen (AID 1073). The conditions noted are these: higher = more signal.
Sequence of Neurogenic locus notch homolog protein 2 (Homo sapiens) (Q04721 whole entry, looked up, canonical isoform): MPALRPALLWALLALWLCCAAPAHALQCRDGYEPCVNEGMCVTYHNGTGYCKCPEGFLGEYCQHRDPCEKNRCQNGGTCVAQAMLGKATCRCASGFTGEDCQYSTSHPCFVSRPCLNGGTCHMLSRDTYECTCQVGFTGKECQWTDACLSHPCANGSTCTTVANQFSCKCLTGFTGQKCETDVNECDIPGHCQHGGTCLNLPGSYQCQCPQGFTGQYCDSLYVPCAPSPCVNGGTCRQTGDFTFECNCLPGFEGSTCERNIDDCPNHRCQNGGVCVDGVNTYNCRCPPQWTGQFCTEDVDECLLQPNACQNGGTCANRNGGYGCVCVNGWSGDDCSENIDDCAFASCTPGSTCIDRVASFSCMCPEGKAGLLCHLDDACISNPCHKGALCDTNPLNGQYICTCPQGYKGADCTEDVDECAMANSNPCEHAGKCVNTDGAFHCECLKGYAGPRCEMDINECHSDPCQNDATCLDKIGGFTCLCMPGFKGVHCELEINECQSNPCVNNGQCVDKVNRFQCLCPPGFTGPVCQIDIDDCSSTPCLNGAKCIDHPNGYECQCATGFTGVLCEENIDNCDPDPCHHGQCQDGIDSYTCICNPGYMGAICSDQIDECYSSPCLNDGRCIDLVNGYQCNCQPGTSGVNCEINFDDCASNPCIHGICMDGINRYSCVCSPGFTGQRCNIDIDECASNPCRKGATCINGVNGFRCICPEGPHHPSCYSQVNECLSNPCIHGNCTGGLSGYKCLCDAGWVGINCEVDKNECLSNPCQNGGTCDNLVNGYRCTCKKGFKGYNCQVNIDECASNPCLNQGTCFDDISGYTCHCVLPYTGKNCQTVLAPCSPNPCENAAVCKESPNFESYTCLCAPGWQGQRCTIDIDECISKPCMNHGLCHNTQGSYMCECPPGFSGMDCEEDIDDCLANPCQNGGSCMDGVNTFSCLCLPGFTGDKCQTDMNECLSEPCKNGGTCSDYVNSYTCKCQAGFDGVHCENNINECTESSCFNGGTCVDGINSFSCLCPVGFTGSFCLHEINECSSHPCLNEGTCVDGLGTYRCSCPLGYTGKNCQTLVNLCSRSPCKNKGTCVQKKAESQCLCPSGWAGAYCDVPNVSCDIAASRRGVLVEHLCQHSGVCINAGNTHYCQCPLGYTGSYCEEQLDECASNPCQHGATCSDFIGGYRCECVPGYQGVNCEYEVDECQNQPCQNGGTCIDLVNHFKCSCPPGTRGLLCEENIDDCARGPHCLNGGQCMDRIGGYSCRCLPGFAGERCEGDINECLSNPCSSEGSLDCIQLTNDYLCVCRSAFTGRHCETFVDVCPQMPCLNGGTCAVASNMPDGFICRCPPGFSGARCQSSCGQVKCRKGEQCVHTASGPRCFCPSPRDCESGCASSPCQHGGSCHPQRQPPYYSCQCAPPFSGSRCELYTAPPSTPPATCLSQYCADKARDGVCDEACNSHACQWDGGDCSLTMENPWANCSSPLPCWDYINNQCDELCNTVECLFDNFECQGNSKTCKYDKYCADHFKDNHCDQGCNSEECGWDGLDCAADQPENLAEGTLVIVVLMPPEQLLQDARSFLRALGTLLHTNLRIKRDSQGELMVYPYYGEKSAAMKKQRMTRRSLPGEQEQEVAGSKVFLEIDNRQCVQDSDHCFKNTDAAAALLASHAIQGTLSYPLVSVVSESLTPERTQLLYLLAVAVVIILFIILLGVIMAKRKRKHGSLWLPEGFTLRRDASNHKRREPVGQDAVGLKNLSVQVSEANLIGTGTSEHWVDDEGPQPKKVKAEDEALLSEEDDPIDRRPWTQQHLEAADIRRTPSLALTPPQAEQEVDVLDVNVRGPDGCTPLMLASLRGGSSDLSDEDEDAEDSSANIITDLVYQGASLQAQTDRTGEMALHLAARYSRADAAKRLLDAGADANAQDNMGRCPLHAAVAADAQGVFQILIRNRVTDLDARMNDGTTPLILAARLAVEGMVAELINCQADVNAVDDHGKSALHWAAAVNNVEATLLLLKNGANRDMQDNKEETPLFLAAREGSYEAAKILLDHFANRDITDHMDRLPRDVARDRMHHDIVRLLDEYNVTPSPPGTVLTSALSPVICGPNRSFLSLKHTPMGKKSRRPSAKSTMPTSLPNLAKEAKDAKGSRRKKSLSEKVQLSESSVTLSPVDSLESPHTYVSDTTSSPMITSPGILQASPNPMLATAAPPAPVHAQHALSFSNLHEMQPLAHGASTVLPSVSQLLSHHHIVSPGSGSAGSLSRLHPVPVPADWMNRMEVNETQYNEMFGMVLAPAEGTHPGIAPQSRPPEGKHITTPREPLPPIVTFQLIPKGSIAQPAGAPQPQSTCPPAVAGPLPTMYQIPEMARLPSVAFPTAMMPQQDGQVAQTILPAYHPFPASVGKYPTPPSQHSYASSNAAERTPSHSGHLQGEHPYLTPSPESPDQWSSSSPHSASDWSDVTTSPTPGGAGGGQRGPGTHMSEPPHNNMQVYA
In test [6] the target is Pro-neuregulin-1, membrane-bound isoform (Homo sapiens) (UniProt Q02297). Put plainly: small molecules binding neuregulin-1 protein – biochemical, small-molecule microarray, fluorescence 635/667, psychiatric disease protein project, primary screen (AID 1075).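 Note: score combines 667 nm spot fluorescence with signal to noise.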 The conditions noted are these: NRG1 binding, 635 nm fluorescence, higher = more signal.
Sequence of Pro-neuregulin-1, membrane-bound isoform (Homo sapiens) (Q02297 whole entry, looked up, the tested form may be a part, canonical isoform): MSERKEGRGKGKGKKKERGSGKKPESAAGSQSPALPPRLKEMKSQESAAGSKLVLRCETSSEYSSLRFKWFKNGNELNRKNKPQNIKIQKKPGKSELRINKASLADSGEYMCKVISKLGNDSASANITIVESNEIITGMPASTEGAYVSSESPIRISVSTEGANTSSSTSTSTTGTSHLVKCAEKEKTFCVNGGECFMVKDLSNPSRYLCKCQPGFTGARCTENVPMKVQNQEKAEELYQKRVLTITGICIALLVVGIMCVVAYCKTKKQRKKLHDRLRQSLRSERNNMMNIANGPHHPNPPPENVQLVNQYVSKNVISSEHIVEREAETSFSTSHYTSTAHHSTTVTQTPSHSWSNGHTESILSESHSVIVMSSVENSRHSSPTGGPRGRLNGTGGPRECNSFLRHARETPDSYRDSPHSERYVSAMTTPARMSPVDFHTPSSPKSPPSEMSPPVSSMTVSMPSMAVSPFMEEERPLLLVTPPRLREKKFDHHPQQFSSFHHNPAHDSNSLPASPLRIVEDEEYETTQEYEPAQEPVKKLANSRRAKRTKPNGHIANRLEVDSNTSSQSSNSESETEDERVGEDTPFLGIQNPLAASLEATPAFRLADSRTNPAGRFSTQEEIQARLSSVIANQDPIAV
Test [7] deals with Neuregulin-1 EGF-like domain. Description: small molecules binding NRG1 EGF domain – biochemical, small-molecule microarray, 635 nm fluorescence, primary screen (AID 1081).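 Note: binding of the protein to compounds printed on small-molecule microarray slides.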 The conditions noted are these: higher = more signal.
Test [8] can be described thus: FRG1 expression reporter modulators in myotubes – cell-based, C2C12 myotubes, firefly/Renilla luciferase, luminescence, FRG1 inhibition for FSHD, primary screen (AID 1084). The conditions noted are these: FRG1 promoter luciferase, higher = more signal, called active from +8 up or from −8 down.
A short description of test [9]: small molecules captured by biotinylated probe aFST – biochemical, small-molecule microarray, fluorescence 635/667, stem cell growth factor project, primary screen (AID 1086).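 Note: score merges 667 nm fluorescence with signal-to-noise of each printed compound spot.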 The conditions noted are these: higher = more signal.
Test [10] can be described thus: binders of probe aHhip on microarray, primary screen, stem cell growth factor project, biochemical, small-molecule microarray, fluorescence 635/667 (AID 1087).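 Note: score merges spot fluorescence at 667nm with spot signal to noise ratio.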 The conditions noted are these: higher = more signal.

Calls of active or inactive are those of the source.

As to `COc1ccc(CCNC(=O)[C@@]2(c3ccc([N+](=O)[O-])cc3)CC(=O)N(C(C)C)[C@@H]2c2ccc(CO)cc2)cc1`, the composite z-score was 0.988 in test [1]; -0.716 in test [2]; -0.116 in test [3]; -0.94 in test [4]; -1.38 in [5]; 1.57 in [6]. The composite z-score in test [7] was 0.987; in test [9] it was -0.529; in test [10], -0.265. Besides, the z-score in test [8] was -1.39 (inactive).
In the case of `CCN1C(C)=C(C(=O)OC)[C@@H](c2ccccc2)N2C(=O)[C@](O)(C(=O)OC)[C@@H](c3ccccc3)C(C(=O)c3ccccc3)=C12`, the composite z-score in [1] is -0.14; in test [2], 0.36; in test [3] it was -0.0493; in test [4], 0.671; in test [5], 0.442; in test [6] it was 0.607. Further, the composite z-score in test [7] worked out at 0.708; in test [9], 0.0486; in [10], 0.141. In test [8], the z-score is -4.12 (inactive).
In the case of `Cc1ccc(S[C@]2(C(=O)NCCCN(C)C)CC(=O)N(Cc3ccccc3)[C@@H]2c2ccc(CO)cc2I)cc1`, the composite z-score is 1.04 in test [1]; -1.08 in [2]; -0.0785 in test [3]; -0.244 in test [4]; -0.189 in test [5]; 1.39 in test [6]. In addition, the composite z-score was 0.727 in [7], 1.04 in [9] and -0.427 in test [10]. For the same compound, the z-score in test [8] is -0.463 (inactive).
With `CCC(=O)[C@]12O[C@@]3([C@@H]4C(=O)OCC[C@@H]41)N(Cc1ccccc1)C(C)=C(C(=O)OC)[C@@H](c1ccccc1)N3C2=O`, the composite z-score was 0.232 in test [1]; -0.289 in test [2]; -0.163 in test [3]; -0.133 in [4]; -0.333 in test [5]; -0.0829 in [6]. The composite z-score in test [7] was -0.814; in test [9] it was -0.348; in [10], -0.134. The z-score in test [8] is -0.0144 (inactive).
On to `COCCOC(=O)N1C(=O)[C@@]2(c3cc(C#CC4=CCCCC4)ccc31)[C@H](c1ccc(O)cc1)N1[C@H](c3ccccc3)[C@H](c3ccccc3)OC(=O)[C@H]1[C@@H]2C(=O)N1CCCCCCC1`, for which the composite z-score is 2.57 in [1]; -0.264 in test [2]; -0.06 in test [3]; 0.0509 in test [4]; 0.521 in test [5]; 0.292 in test [6]. The figures for the composite z-score in test [7], in test [9] and in test [10] were 0.359, 0.547 and 0.294, respectively. In test [8], the z-score was 0.0812 (inactive).
For `O=C(CS)NCCCCCNC(=O)[C@H]1C[C@H]2C(=O)N3CCC[C@H]3C(=O)N2[C@H]1c1ccc(O)cc1`, the composite z-score in [1] was 0.305; in test [2], 0.0424; in test [3], -0.0363; in test [4], -0.267; in [5], -0.231; in test [6], 0.873. Also, the composite z-score in test [7] was 1.25; in [9], -0.339; in test [10] it was 0.0274. Further, in [8], the z-score was 0.393 (inactive).
`C=CCC1=C[C@H]2[C@H]([C@@H]3C=C[C@]2(CC=C)C(=O)[C@]32CO2)[C@@]2(CO2)C1=O`: the composite z-score in test [1] is 0.076; in [2], 1.28; in test [3], -0.034; in test [4] it was 0.612; in [5], 0.333; in test [6], -0.35. Moreover, the composite z-score in test [7] worked out at 0.319; in test [9], 0.501; in [10], 0.0542. Also, the z-score in test [8] is -1.52 (inactive).
For the compound `CCCNC(=O)[C@@H]1c2ccccc2C(=O)N(C2CCCCC2)[C@H]1c1ccc(CO)cc1`, the composite z-score in test [1] is -0.162; in test [2], 0.325; in test [3] it was -0.0374; in test [4], 0.549; in [5], 1.41; in test [6], 1.16. The composite z-score in test [7] is 1.29; in test [9], 0.56; in test [10], 0.0785. For the same compound, the z-score in test [8] is -0.0971 (inactive).
With `CCC#CCN(Cc1ccccc1Br)[C@H](/C=C/c1ccccc1)[C@@H](O)Cc1ccccc1`, the composite z-score in [1] is 1.78; in [2], -0.387; in test [3], -0.176; in [4], -0.61; in [5] it was -1.52; in test [6] it was -0.0939. The composite z-score was -0.11 in test [7], -0.465 in test [9] and -0.271 in test [10]. Further, the z-score in test [8] is -0.227 (inactive).
As to `CO[C@@H]1COC(=O)[C@H](COCc2ccccc2)NC(=O)CC=C[C@@H](C)[C@H](OC)COC(=O)[C@H](COCc2ccccc2)NC(=O)CC=C[C@H]1C`, the composite z-score in test [1] was -0.594; in test [2] it was 0.334; in test [3], -0.138; in [4], -0.0596; in [5], 0.0136; in test [6], 0.567. The composite z-score in test [7] is -0.618; in test [9], -0.0224; in test [10], -0.0994. In addition, in test [8], the z-score was -0.496 (inactive).
In the case of `Cc1ccc(S(=O)(=O)N2[C@@H](c3ccccc3)C(C(=O)O)=CC[C@H]2c2ccccc2)cc1`, the composite z-score in test [1] is -0.0332; in [2], -0.0906; in [3] it was -0.0502; in test [4], 0.693; in test [5] it was 1.44; in test [6] it was 1.06. Further, the values for the composite z-score in [7], in test [9] and in test [10] were 1.38, 0.273 and 0.0854, respectively. In test [8], the z-score was -2.89 (inactive).
Turning to `COCCOC(=O)N1C(=O)[C@@]2(c3cc(C#CCCO)ccc31)[C@H](c1ccc(OCCO)cc1)N1[C@H](c3ccccc3)[C@H](c3ccccc3)OC(=O)[C@H]1[C@@H]2C(=O)NC[C@H](O)c1ccccc1`, the composite z-score in test [1] is -0.484; in test [2], 1.04; in [3], -0.0628; in [4], 0.889; in test [5] it was 1.4; in test [6] it was 1.12. The composite z-score in test [7] came to 1.25; in [9], 0.788; in test [10], 0.152. Also, in [8], the z-score is 0.504 (inactive).
For `COc1ccc([Si](C)(C)[C@H]2[C@H](CC(=O)N(CCO)Cc3ccccc3)O[C@@]3(C(=O)N(C)c4ccccc43)[C@@H]2C)cc1`, the composite z-score was -0.412 in test [1]; 0.919 in test [2]; 0.0248 in test [3]; 0.877 in test [4]; -0.0546 in test [5]; 0.67 in test [6]. In addition, the composite z-score in [7] was 0.938; in test [9], 0.291; in test [10] it was -0.21. In test [8], the z-score was -1.39 (inactive).
As to `C=CC[C@]1(C(=O)O)N=C(c2ccc(OCCCO)cc2)O[C@H]1c1ccccc1`, the composite z-score in [1] was 1.03; in test [2], -0.269; in test [3] it was -0.0985; in test [4], -0.2; in test [5], -0.0704; in [6], 1.87. The composite z-score in [7] is 1.12; in test [9], 0.0226; in test [10] it was -0.169. In test [8], the z-score was 0.197 (inactive).
As for `CO[C@H]1COC(=O)[C@@H](OCc2ccccc2)C=C[C@H](C)[C@@H](OC)COC(=O)[C@H](OCc2ccccc2)C=C[C@@H]1C`, the composite z-score was -0.617 in test [1]; -0.144 in test [2]; -0.136 in [3]; -0.205 in test [4]; -0.893 in test [5]; -0.93 in test [6]. Further, the figures for the composite z-score in test [7], in test [9] and in test [10] were -0.669, -0.0171 and -0.353, respectively. The z-score in test [8] was -0.23 (inactive).
In the case of `CC(C)=C1C(=O)C(c2ccccc2)=C2CN3C(=O)N(CCc4ccccc4)C(=O)[C@]3(Cc3ccccc3)[C@H]21`, the composite z-score in [1] is 0.5; in test [2] it was -0.463; in test [3], -0.0612; in [4] it was 0.103; in test [5] it was -0.272; in test [6], 0.0953. Also, the composite z-score is -0.318 in test [7], 0.0891 in test [9] and -0.112 in test [10]. The z-score in test [8] is 0.438 (inactive).
